High-throughput results: PubChem, Sanford-Burnham Center for Chemical Genomics
Compounds with a hit are over-represented: about 28% of the library has one in this group of screens.
CYP2C9 inh = human CYP2C9 inhibition; actives 20% (n = 96,000); inhibition, % at 5 µM; CYP2C9 Supersomes, luciferin-H conversion, luminescence;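 active = blocking of liver enzyme CYP2C9 beyond about 50% at 5 µM, limit read from the data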
CYP2C19 inh = blocks human cytochrome P450 2C19. P33261. CYP2C19 Supersomes, luciferin-H EGE luminescence, 30 min. inhibition, % at 5 µM. actives 21% (n = 96,000). AID 778;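 active = CYP2C19 inhibition above a set limit at 5 µM in the primary screen, cut at about 50% in these data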;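 note: plate controls were negative control wells for no effect and 2.5 mM tranylcypromine positive control for full effect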
Target sequence (P33261 whole entry, looked up): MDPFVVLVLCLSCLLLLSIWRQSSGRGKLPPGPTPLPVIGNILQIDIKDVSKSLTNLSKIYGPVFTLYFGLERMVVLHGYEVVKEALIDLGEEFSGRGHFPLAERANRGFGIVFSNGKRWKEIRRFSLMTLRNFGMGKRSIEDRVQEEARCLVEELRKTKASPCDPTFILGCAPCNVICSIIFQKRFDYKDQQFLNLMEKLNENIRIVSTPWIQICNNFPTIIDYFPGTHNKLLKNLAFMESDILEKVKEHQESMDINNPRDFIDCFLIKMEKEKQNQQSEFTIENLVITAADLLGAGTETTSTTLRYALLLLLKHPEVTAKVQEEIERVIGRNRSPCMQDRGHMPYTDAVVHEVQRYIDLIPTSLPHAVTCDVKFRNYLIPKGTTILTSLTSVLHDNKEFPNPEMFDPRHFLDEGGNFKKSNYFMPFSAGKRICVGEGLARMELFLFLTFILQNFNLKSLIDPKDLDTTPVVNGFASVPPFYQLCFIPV
CYP2C19 activ = cytochrome P450 2C19 (human) activation | P33261 | recombinant CYP2C19, luciferin-H EGE luminescence; hits give high values; 0 = fully inhibited enzyme, 1 = untreated enzyme | activation factor at 5 µM | 96,000 tested, under 10 active;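 active = activation factor of at least 2 at 5 µM in the primary screen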;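 note: 0 = wells with 2.5 mM tranylcypromine and 1 = vehicle-only wells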
PTK2B oligo ant = antagonists of human Pyk2 oligomerization | Q14289 | Q293 cells, Pyk2 FERM NanoBiT luminescence; hits give low values | actives 0.83% (n = 99,000) | z-score (the deposit names both 25 µM and 10 µM);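 active = Z-score of -3 or lower, scaled per plate to the spread of control and sample wells; inactive = z-score above -3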;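 note: negative z-score means lost luminescence so less FERM oligomerization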
CYP2C9 activ = CYP2C9 (human) activation; P11712; recombinant CYP2C9, luciferin-H conversion, luminescence; hits give high values; factor 1 = untreated enzyme, 0 = blocked; activation factor at 5 µM; actives 1.4% (n = 96,000);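 active = activation factor of 2 or more for CYP2C9 at a 5 µM dose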;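 note: 0 = sulfaphenazole-blocked wells and 1 = vehicle-only wells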
* marks the source's active call; other numbers are inactive results; . = no result given.

SMILES	CYP2C9 inh	CYP2C19 inh	CYP2C19 activ	PTK2B oligo ant	CYP2C9 activ
Cn1c(=O)c2c(nc(CN3CCC(C(N)=O)CC3)n2Cc2ccccc2F)n(C)c1=O	4.2	12.5	0.9	-0.37	1
CC(C)CC1NC(=O)N(CC(=O)N2CCN(S(=O)(=O)c3ccccc3)CC2)C1=O (stereo not drawn)	-1.9	-3.2	1	0.57	1
Cc1ccc(NC(=O)CSC2=Nc3ccccc3C3CC=NN23)c(C)c1 (stereo not drawn)	37.4	92.9*	0.1	-0.12	0.6
Cn1c(-c2ccc(C=O)s2)nc2c3ccccc3c3ccccc3c21	23.9	-9.9	1.1	-3.59*	0.8
COc1ccc(C(c2nnnn2Cc2cccs2)N2CCN(c3ccc(F)cc3)CC2)cc1OC (stereo not drawn)	35.3	18.8	0.8	-3.3*	0.6
CC1CCCN(C(C(=O)Nc2ccc3c(c2)OCO3)c2ccccc2)C1 (stereo not drawn)	82.4*	80.1*	0.2	.	0.2
O=C(Nc1ccccc1)/C(=C/c1cccnc1)NC(=O)c1ccco1	.	.	.	0.11	.
CCn1cc(/C=N/NS(=O)(=O)c2ccc(OC)cc2)c(C)n1	69.3*	86.6*	0.1	1.53	0.3
CN(C)S(=O)(=O)N1CCN(C(=O)c2ccccc2Cl)CC1	-2.5	76.0*	0.2	1.42	1
CCCS(=O)(=O)N1CCCC(C(=O)NCCCN(C)c2ccccc2)C1 (stereo not drawn)	21.1	14.7	0.9	0.49	0.8
Cc1ccc(NS(=O)(=O)c2cc(NC(=O)C(C)Oc3ccccc3)ccc2C)c(C)c1 (stereo not drawn)	.	.	.	-1.13	.
CCOC(=O)N1CCN(S(=O)(=O)c2c(C)cc(C)cc2C)CC1	50.3*	23.1	0.8	-1.08	0.5
CCOC(=O)C1C(c2cccc(Cl)c2Cl)NC(=O)NC1(O)C(F)(F)F (stereo not drawn)	1.0	20.8	0.8	-0.56	1
CCOCCCn1c(C)nc2c(c1=O)c1nc3ccccc3nc1n2CCC1=CCCCC1	80.5*	73.1*	0.3	-0.38	0.2
Cc1nnc(SC(C)C(=O)N2CCc3ccccc32)s1 (stereo not drawn)	33.8	77.7*	0.2	0.17	0.7
COc1ccc(C(CC(=O)c2ccccc2)S(=O)(=O)c2ccc(C)cc2)cc1 (stereo not drawn)	13.1	26.5	0.7	0.28	0.9
CC(C)OP(=O)(OC(C)C)C(Nc1ccccc1)c1ccc2c(c1)OCO2 (stereo not drawn)	.	.	.	0.54	.
CCOc1ccc(CNC(=O)C(CC)n2nc(C)n3c(cc4occc43)c2=O)cc1OC (stereo not drawn)	74.9*	19.7	0.8	0.91	0.3
CCOC(=O)C1CCCN(c2c(Nc3cc(C)cc(C)c3)c(=O)c2=O)C1 (stereo not drawn)	31.1	40.5	0.6	.	0.7
COc1ccc(-n2c(SC3CCOC3=O)nc3ccccc32)cc1 (stereo not drawn)	40.7	50.9*	0.5	-0.28	0.6
CCN(CC)c1ccc(NC(=O)COC(=O)c2ccc3ccccc3n2)cc1	2.2	22.7	0.8	0.34	1
COc1ccc(S(=O)(=O)N2CCN(c3ccc4nnc(-c5ccc(F)cc5)n4n3)CC2)cc1	97.1*	89.5*	0.1	.	0
CC(C)NC(=O)c1cc(=O)n(C)c(=O)n1C	10.5	13.9	0.9	2.07	0.9
COc1ccc(S(=O)(=O)Nc2ccc(S(=O)(=O)N3CCCCC3)cc2)cc1C	87.5*	57.5*	0.4	-3.29*	0.1
Cc1ccc(S(=O)(=O)N(CC(=O)N2CCCCCC2)c2ccccc2)cc1	31.9	11.8	0.9	-0.74	0.7
SMILES	CYP2C9 inh	CYP2C19 inh	CYP2C19 activ	PTK2B oligo ant	CYP2C9 activ
CCN1CCN(C(CNS(=O)(=O)c2ccc(OC)cc2)c2cccnc2)CC1 (stereo not drawn)	-5.2	2.0	1	.	1.1
O=C(NC1(C(F)(F)F)NC(=O)N(C2CCCC2)C1=O)C1CC1 (stereo not drawn)	-8.4	4.1	1	-0.02	1.1
CCOC(=O)C1=C(C)N(C2CCCCC2)C(=O)C1	41.4	94.0*	0.1	-0.7	0.6
Cn1c(C(C#N)C(=O)c2ccco2)nc2ccccc21 (stereo not drawn)	51.3*	5.1	0.9	0.2	0.5
CC(C)C(=O)c1cn(CC(=O)NCc2ccco2)c2ccccc12	.	.	.	0.2	.
Cc1ccc(S(=O)(=O)Cc2ccc(C(=O)NCc3ccc4c(c3)OCO4)o2)cc1	98.2*	84.3*	0.2	1.01	0
CCS(=O)(=O)N1CCN(C(=O)c2cccc(OC)c2)CC1	-3.0	29.0	0.7	0.82	1
CCOc1cccc(CNn2cnnc2)c1OCc1ccccc1Cl	19.5	75.7*	0.2	-0.61	0.8
COC(=O)c1ccc(NC(=O)C(=O)N2CCCC2)cc1	20.6	15.2	0.8	0.49	0.8
O=C(COc1ccc2ccccc2c1Br)NNC(=O)Nc1ccccc1	-44.6	28.5	0.7	0.55	1.4
COc1ccc(OC)c(-n2c(-c3ccccc3)n[nH]c2=S)c1	13.0	44.2	0.6	-0.09	0.9
CC(CN1CCCCC1)OC(=O)Cc1ccc(Cl)cc1 (stereo not drawn)	5.6	60.0*	0.4	-0.18	0.9
C=CCSc1ncc(C#N)c(N)n1	.	.	.	0.49	.
O=C(N1CCOCC1)n1cnc2ccccc21	.	.	.	-0.36	.
Cc1cccc2cc(CN(CCc3ccccc3)C(=O)N3CCOCC3)c3nnnn3c12	46.0	37.6	0.6	-0.49	0.5
COCCNC(=O)C(c1ccco1)N(C(=O)Cn1nnc2ccccc21)c1ccc(C)cc1C (stereo not drawn)	8.8	20.5	0.8	-0.12	0.9
CS(=O)(=O)N(Cc1ccc(Cl)cc1)c1ccc(C(=O)N2CCN(c3ccccc3)CC2)cc1	98.3*	90.9*	0.1	0.51	0
COc1ccc(-c2noc(COc3ccc4c(c3)OCO4)n2)cc1OC	8.9	13.0	0.9	1.29	0.9
O=C(Nc1ccccc1)N1CCc2ccccc21	.	.	.	1.02	.
COc1ccccc1OCc1ccc(C(=O)Nc2ccncc2)o1	97.8*	99.6*	0	-0.14	0
CC(=O)N1CCCc2cc(S(=O)(=O)CCC(=O)N3CCN(c4cccc(C)c4)C(C)C3)ccc21 (stereo not drawn)	18.9	57.9*	0.4	.	0.8
CCOC(=O)c1cc(-c2ccc(C)o2)n[nH]1	52.2*	42.3	0.6	-0.32	0.5
CC12C(=O)N(Cc3ccco3)C(=O)C1C1c3ccccc3C2c2ccccc21 (stereo not drawn)	35.3	57.4*	0.4	0.24	0.6
Cc1cccc(C(=O)NC2CC3CCCC(C2)N3S(=O)(=O)c2ccccc2)c1 (stereo not drawn)	91.1*	97.1*	0	-0.87	0.1
CC1(C)CSC(=S)N1S(=O)(=O)c1ccccc1	31.1	75.4*	0.2	-0.72	0.7
SMILES	CYP2C9 inh	CYP2C19 inh	CYP2C19 activ	PTK2B oligo ant	CYP2C9 activ
CCOC(=O)Cn1c(=O)c2c(nc(Br)n2Cc2ccc(Cl)cc2)n(C)c1=O	56.5*	43.7	0.6	.	0.4
CCOC(=O)CN1C(=O)NC(C)(c2ccc(OC(F)F)cc2)C1=O (stereo not drawn)	35.1	64.0*	0.4	0.8	0.6
O=[N+]([O-])c1ccc(N2CCN(S(=O)(=O)c3ccccc3[N+](=O)[O-])CC2)cc1N1CCc2ccccc2C1	.	.	.	0.44	.
CCOC(=O)C(=CNc1cc(C)nn1C(C)(C)C)C(=O)OCC	48.6	20.8	0.8	1.03	0.5
COc1ccc(C(=O)COc2nc(C)cc(C)c2C#N)cc1	15.1	43.6	0.6	-1.03	0.8
Oc1cccc(-c2nc3ccc4ccccc4c3c3c2CCC3)c1	37.1	20.3	0.8	-0.95	0.6
CC(=O)Nc1nonc1NC(=O)c1ccc(C(C)(C)C)cc1	20.2	41.7	0.6	-0.89	0.8
CC(=O)c1c(C(C)=O)c(C)n(-c2ccc(N)c(C)c2)c1C	41.5	25.2	0.7	-0.53	0.6
